From PubChem BioAssay
Luciferase inh: inhibitors of firefly (Photinus pyralis) luciferase | P08659 | purified P. pyralis luciferase, luminescence, biochemical | Potency, µM (series often up to 115 µM), usual class: inhibitors | 2.5% of 76,000 active | AID 1347043; also: nearly all actives have a fitted effect of over 65% in size
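Luminescence read by CCD imager after adding enzyme (10nM final) to wells holding compound, titrated in qHTS. Substrates 10uM each D-luciferin and ATP; buffer 50mM Tris acetate pH 7.5, 10mM Mg acetate, Tween-20, BSA.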
NPR1 antag: antagonists of human natriuretic peptide receptor Npr1. HEK293 hNpr1 GloSensor cGMP, ANP-stimulated luminescence. Potency, µM (highest dose often 46.3 µM), for the others: top-dose activity change, negative = inhibition, hits mostly inhibitors. 1.6% of 76,000 active. AID 1347048; calls by dose curve; also: nearly all actives have a fitted effect of over 60% in size
Target sequence (P16066 whole entry, looked up): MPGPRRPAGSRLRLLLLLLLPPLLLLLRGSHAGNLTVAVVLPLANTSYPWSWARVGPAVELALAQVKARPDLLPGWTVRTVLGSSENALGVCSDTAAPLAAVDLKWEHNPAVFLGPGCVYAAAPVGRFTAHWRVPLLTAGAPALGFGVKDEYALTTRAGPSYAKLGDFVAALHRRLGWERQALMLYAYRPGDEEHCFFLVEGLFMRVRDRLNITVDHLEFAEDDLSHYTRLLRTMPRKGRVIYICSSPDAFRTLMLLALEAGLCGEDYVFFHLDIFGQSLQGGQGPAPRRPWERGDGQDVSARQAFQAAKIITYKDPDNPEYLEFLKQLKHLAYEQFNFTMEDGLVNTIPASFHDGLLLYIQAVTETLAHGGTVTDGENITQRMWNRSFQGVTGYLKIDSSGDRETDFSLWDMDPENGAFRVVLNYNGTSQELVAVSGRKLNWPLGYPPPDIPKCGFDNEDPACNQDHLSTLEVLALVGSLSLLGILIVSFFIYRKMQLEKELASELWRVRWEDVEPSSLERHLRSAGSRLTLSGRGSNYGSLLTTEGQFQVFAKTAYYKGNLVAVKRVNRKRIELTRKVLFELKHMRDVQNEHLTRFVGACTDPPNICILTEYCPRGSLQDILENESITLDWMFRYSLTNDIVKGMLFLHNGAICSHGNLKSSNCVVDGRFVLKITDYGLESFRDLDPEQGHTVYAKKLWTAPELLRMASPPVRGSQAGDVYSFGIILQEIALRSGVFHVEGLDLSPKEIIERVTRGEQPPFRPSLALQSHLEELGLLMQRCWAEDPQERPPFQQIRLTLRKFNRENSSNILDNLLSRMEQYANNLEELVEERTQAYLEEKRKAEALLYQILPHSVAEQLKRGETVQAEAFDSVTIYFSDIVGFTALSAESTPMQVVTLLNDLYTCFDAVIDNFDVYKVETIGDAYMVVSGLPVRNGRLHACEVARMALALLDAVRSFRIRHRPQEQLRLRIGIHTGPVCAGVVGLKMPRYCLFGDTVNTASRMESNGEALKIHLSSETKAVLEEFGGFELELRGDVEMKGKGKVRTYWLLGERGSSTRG
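Compound pre-incubated 30 min at room temperature on GloSensor-loaded HEK293 cells stably carrying hNpr1 and the pGS-40F cGMP biosensor. Stimulation uses hNppA at 0.1 nM final; luminescence is taken at baseline and 20 min post-agonist.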
HEK293 tox: HEK 293 cell cytotoxicity; HEK 293 viability, ATP luminescence (CellTiter-Glo), 48-72 h; Potency, µM (top dose mostly 115 µM), inactives show at the top dose activity change, negative = cytotoxicity, actives largely listed as inhibitors; 6.6% of 94,000 active; AID 1345083; also: nearly all actives have a fitted effect of over 60% in size
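CellTiter-Glo luminescence (cellular ATP) was read after 48 or 72 hr of compound exposure at 37 degree Celsius. Cells were HEK 293 plated at 250 cells/well.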
3T3 cytotox: kills NIH 3T3 cells | NIH 3T3 viability, CellTiter-Glo ATP luminescence, 48-72 h | Potency, µM (highest dose often 96.7 µM), for the others: top-dose activity change, negative = cytotoxicity, hits mostly inhibitors | 4.3% of 94,000 active; also: nearly all actives have a fitted effect of over 55% in size
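Cytotoxicity was measured by CellTiter-Glo ATP luminescence after 48 or 72 h compound exposure at 37 °C. Mouse NIH 3T3 fibroblasts were seeded at 400 cells/well and dosed by 23 nL pin transfer.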
GPT2 inh: inhibitors of human GPT2 alanine aminotransferase | AID 1671188 | Potency, µM (titrated, usually from 57.7 µM), without a hit: top-dose activity change, negative = inhibition, usual class: inhibitors | Recombinant GPT2, coupled pyruvate oxidase/HRP Amplex Red fluorescence | 0.25% of 100,000 active; also: nearly all actives have a fitted effect of over 60% in size
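Fluorescence read-out: pyruvate from GPT2 turnover coupled to pyruvate oxidase, HRP and Amplex Red (0.2mM ThPP, 0.2U/mL PO and HRP, 50uM Amplex final). Substrates 250uM a-KG, 2mM L-alanine; enzyme 10ng/uL; 30 min RT.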
The depositor's hits bear a star; i = inactive; ? = inconclusive; nt = no result given; ! = not active in a repeat; [ ] = remark or other dose. Compounds with a hit are over-represented: about 10% of the library has one in this group of screens. Unless noted, calls follow the shape of the dose curve; as a rule, active = well fitted curve in the direction sought with a large enough effect; inconclusive = small, poorly fitted or top-dose-only effect, or another doubt; inactive = no such curve, though single readings can be large; an effect the other way counts as inactive or inconclusive. % is scaled to controls: 0 for no effect and ±100 for the full control effect; potency is read from the fitted curve at half-maximal effect.

SMILES | Luciferase inh | NPR1 antag | HEK293 tox | 3T3 cytotox | GPT2 inh
COc1ccccc1-c1cc([C@H]2CN3CC[C@H]2C[C@@H]3CNS(C)(=O)=O)n(C)n1 | i | 7%[70.6 µM] | i | -13%[174 µM] | -4%[88.5 µM]
CC(C)CN(Cc1cccnc1)C1CN(C(=O)COc2ccc(F)cc2)C1 | i | 3% | ? | 32µM* | i
COc1ccccc1-c1cc([C@H]2CN3CC[C@H]2C[C@@H]3COC(=O)Nc2ccccc2)n(C)n1 | i | -2% | ? | ? | i
COc1cc2c(cc1OCc1ccccc1)N([S+](=O)([O-])c1cccnc1)CC21CCN(C)CC1 | i | 2% | ? | 14µM* | 1%
Cc1ccccc1-c1cnc2[nH]cc(CC(=O)N3CCN(C)CC3)c2c1 | i | 2%[70.6 µM] | ? | ? | 1%[88.5 µM]
COc1cc2c(cc1OCc1ccccc1)NC(=O)C21CCN(Cc2c(C)noc2C)CC1 | ? | ? | 25µM* | ? | -21%
CC[C@H]1CN2CC[C@H]1C[C@@H]2CNC(=O)Nc1cccc(C#N)c1 | i | 2%[70.6 µM] | ? | 0%[174 µM] | -6%[88.5 µM]
CC(C)(N)Cc1ccccc1Cl | nt | nt | nt | nt | i
COc1cc2c(cc1OCc1ccccc1)N(C(=O)Cc1ccc3c(c1)OCO3)CC21CCN(C)CC1 | i | 7% | 79µM* | ? | 1%
COc1cc2c(cc1OC1CCCC1)NC(=O)C21CCN(Cc2ccccc2O)CC1 | i | -20%[70.6 µM] | 40µM* | 22µM* | -3%[88.5 µM]
COc1cccc(CC(=O)N2[C@H]3CC[C@@H]2c2cnc(-c4ccc(F)cc4)nc2C3)c1 | i | 5% | 32µM* | ? | -34%
CC[C@H]1CN2CC[C@H]1C[C@@H]2CNS(=O)(=O)c1ccc2ccccc2c1 | i | 1%[70.6 µM] | ? | -14%[174 µM] | i
O=C(NC[C@H]1C[C@@H]2CCN1C[C@@H]2CN1CCN(c2ccccc2)CC1)Nc1ccccc1 | i | 4%[70.6 µM] | ? | ? | 2%[88.5 µM]
COc1cc2c(cc1OC1CCCC1)NC(=O)C21CCN(Cc2nccs2)CC1 | i | -4%[70.6 µM] | 100µM* | ? | i
COc1cccc(CC(=O)N2[C@H]3CC[C@@H]2c2cnc(C)nc2C3)c1 | i | 0% | 3% | 0% | i
COc1ccc(C(=O)N2CCC3(CC2)c2nccn2-c2ccccc2CN3C)cc1 | i | 2% | -3% | i | i
COc1ccc(-c2cc([C@H]3CN4CC[C@H]3C[C@@H]4CNS(=O)(=O)c3ccc(C)cc3)n(C)n2)cc1OC | i | 1% | 40µM* | 22µM* | ?
CN1CCN(C(=O)Cc2c[nH]c3ncc(-c4ccc(Cl)cc4)cc23)CC1 | 22µM* | -15%[70.6 µM] | 100µM* | 28µM* | i
O=C(c1ccco1)N1C[C@@H]2C[C@H](C1)c1c(-c3cccnc3)ccc(=O)n1C2 | i | 3%[70.6 µM] | -1%[172 µM] | -1%[174 µM] | i
O=C(COc1ccccc1)N1[C@H]2CC[C@@H]1c1cnc(-c3ccccc3)nc1C2 | i | -7% | ? | -15% | -22%
CCCS(=O)(=O)Nc1ccc(=O)n2c1[C@@H]1C[C@@H](CN(S(=O)(=O)c3ccccc3)C1)C2 | i | -2% | -6% | -12% | -25%
CCCNC(=O)OC[C@H]1C[C@@H]2CCN1C[C@@H]2c1cc(-c2ccc3ccccc3c2)nn1C | i | -10%[70.6 µM] | 63µM* | 32µM* | 2%[88.5 µM]
CC(C)CN1Cc2ccccc2-n2ccnc2C12CCN(C(=O)c1ccccc1F)CC2 | i | 3% | -27% | -7% | i
CC(=O)c1cccc(NC(=O)OC[C@H]2C[C@@H]3CCN2C[C@@H]3c2cc(C3CCCC3)nc(C)n2)c1 | i | -8% | 14µM* | ? | 0%
CCOC(=O)[C@H]1CN(C(=O)c2ccc(Cl)cc2)[C@]2(C)C(=O)N(C)c3ccccc3[C@H]12 | nt | nt | ? | -29%[46.1 µM] | -9%[27.3 µM]
SMILES | Luciferase inh | NPR1 antag | HEK293 tox | 3T3 cytotox | GPT2 inh
O=C1NC[C@H]2CN(Cc3cccs3)CCN12 | i | 5%[70.6 µM] | -4%[230 µM] | -3%[174 µM] | -4%[88.5 µM]
COc1ccc2c(c[n+](C)c3c4cc5c(cc4ccc23)OCO5)c1OC | nt | nt | nt | nt | 10µM*!
Cc1ccsc1C(=O)N1CCC2(CC1)NCc1ccccc1-n1ccnc12 | i | -9% | -17% | 28µM* | i
CN1CCN(C(=O)Cc2c[nH]c3ncc(-c4ccc(F)c(Cl)c4)cc23)CC1 | i | -16%[70.6 µM] | 79µM* | 28µM* | 1%[88.5 µM]
O=C(Nc1cccc(C(F)(F)F)c1)OC[C@H]1C[C@@H]2CCN1C[C@@H]2c1cc(C2CCCC2)nc(-c2ccncc2)n1 | i | ? | 4µM* | ? | 5%
CCCNC(=O)N1[C@H]2CC[C@@H]1c1cnc(-c3ccc(F)cc3)nc1C2 | i | ? | ? | ? | i
Cc1nc(-c2ccc(N(C)C)cc2)cc([C@H]2CN3CC[C@H]2C[C@@H]3CNC(=O)c2ccccc2)n1 | i | -2% | ? | 45µM* | -11%
COc1ccc(CC(=O)N2[C@H]3CC[C@@H]2c2cnc(-c4ccc(F)cc4)nc2C3)cc1OC | i | -29% | 79µM* | -19% | i
COc1cc2c(cc1CCc1ccccc1)N(C(=O)c1c[nH]c3ccccc13)CC21CCN(C(C)=O)CC1 | i | -19% | 25µM* | 22µM* | -12%
C=C[C@H]1CN2CC[C@H]1C[C@@H]2CNC(=O)Nc1ccc(C(C)(C)C)cc1 | i | 5%[70.6 µM] | 32µM* | 35µM* | -4%[88.5 µM]
Cc1nc(-c2ccc(N(C)C)cc2)cc([C@H]2CN3CC[C@H]2C[C@@H]3COC(=O)NC(C)C)n1 | ? | 2% | ? | ? | i
COc1cc2c(cc1OC1CCCC1)NC(=O)C21CCN(Cc2cccnc2)CC1 | i | -8%[70.6 µM] | 100µM* | ? | -3%[88.5 µM]
CC(C)N1CC2CCC(C1)N2C(=O)c1ccncc1 | nt | nt | -10%[172 µM] | 2%[138 µM] | 1%[88.5 µM]
COc1ccc(C(=O)NC[C@H]2C[C@@H]3CCN2C[C@@H]3c2cc(-c3ccc(N(C)C)cc3)nc(C)n2)cc1 | i | -6% | 25µM* | 40µM* | i
c1ccc2c(CC3CN4CCCC4CN3)c[nH]c2c1 (stereo not drawn) | nt | nt | -4%[172 µM] | -12%[138 µM] | i
CC[C@H]1CN2CC[C@H]1C[C@@H]2COC(=O)Nc1cccc2ccccc12 | i | -9%[70.6 µM] | ? | 50µM* | i
